Results on 61 compounds are retold here after PubChem BioAssay AID540333 (Southern Research Specialized Biocontainment Screening …, 2011).

Screen size: about 10,000 compounds; about 320 (3.2%) were called active. What follows is part of a selection rich in actives, with near analogues and random picks from the rest. A number with no mark means an inactive call. Cut-off read from the data, not from the text of the source: active = CPE inhibition mostly above about 9.1% (no sharp cut-off); inactive = mostly below about 7.2%.

A short description of the test: antivirals protecting cells from dengue CPE – CPE readout, HTS (AID 540333). The conditions noted are these: Dengue virus CPE inhibition in host cells, at 20 µM; hits give high values.
As for `CCOc1ccc(N2C(=O)S/C(=C\c3cccn3C)C2=O)cc1`, the CPE inhibition result is “inactive”.
Take `CC(Sc1nnc(NCc2ccccc2)s1)C(=O)Nc1ccc2c(c1)C(=O)c1ccccc1C2=O` (stereo unspecified): the CPE inhibition is 4.04%.
The result for `CCOC(=O)c1c(C)[nH]c(C(=O)/C(C#N)=C/c2ccc(OCC)cc2)c1C` reads 0.085%.
Turning to `COC(=O)c1ccccc1NC(=O)C1CCCO1` (stereo unspecified), the CPE inhibition was 3.31%.
For `O=C(Nc1ccc(N2C(=O)c3cccc4cccc(c34)C2=O)cc1)c1ccc(N2CCCCC2)c([N+](=O)[O-])c1` the value was 2.95%; for `CCOc1cc(/C=C2\C(=O)N(c3cccc(C(F)(F)F)c3)C(=O)c3ccccc32)ccc1O`, 17.1% (active); for `Cn1c(=NC(=O)c2ccccc2[N+](=O)[O-])sc2cc(S(C)(=O)=O)ccc21`, 2.59%.
For `COc1ccc(NC(=O)c2ccc3c(c2)S(=O)(=O)c2ccccc2C3=O)cc1` the value was 1.25%; for `C/C(=N\Nc1ccccn1)c1ccc(S(=O)(=O)NCc2ccco2)cc1`, “inactive”; for `CCOc1ccc(CSC(=N)N)cc1`, 0.245%.
For `COc1ccc(O)c(C(=O)c2cc(C(=O)NCCc3ccccc3)c(=O)n(CCc3ccccc3)c2)c1` the value was 15.6% (active); for `CCOC(=O)C(=O)NNc1ccc(C)cc1`, “inactive”; for `O=C(COC(=O)/C(=C/c1cccs1)c1cccs1)NC(c1ccccc1)c1ccccc1`, 17.2% (active).
As to `Cc1ccc(CN2CCN(CC(=O)N/N=C/c3c[nH]c4ccccc34)CC2)cc1`, the CPE inhibition is 0.79%.
For `CCOC(=O)[C@H]1[C@H]2COc3ccccc3[C@@H]2N2C(=O)c3cc(Cl)ccc3NC(=O)[C@@]12C` the value was 4.61%; for `CC(C)CC1Nc2ncnc(N3CCN(c4ccccn4)CC3)c2N(Cc2ccc(Cl)cc2)C1=O` (stereo unspecified), 9.66% (active); for `COc1cc(NC(=S)NC(=O)CC(C)C)ccc1NC(=O)c1cc2ccccc2o1`, 0.02%.
In the case of `COc1cccc(-c2ncc3ccccc3c2CO)c1`, the CPE inhibition result is “inactive”.
As to `Cc1ccccc1NC(=O)C1CCCN1/C=C/C(=O)C(F)(F)F` (stereo unspecified), the CPE inhibition result was “inactive”.
With `Cc1c(-c2ccc(Br)cc2)nc2ccccn12`, the CPE inhibition was 1.3%.
For `c1ccc(-c2csc3ncnc(NCC4COc5ccccc5O4)c23)cc1` (stereo unspecified) the value was 6.15%.
Regarding `COc1ccc([C@H]2CC(=O)C=C(/C=C/c3ccccc3)C2)cc1OC`, the CPE inhibition is 0.185%.
The result for `COC(=O)c1c(NC(=O)COC(=O)[C@@H](NS(=O)(=O)c2ccccc2)C(C)C)sc2c1CCC2` reads 24% (active); that for `O=C(/C=C/c1ccco1)NC(=S)Nc1nc(-c2ccc(Cl)cc2)cs1`, 1.57%.
With `CCOC(=O)c1c(C)[nH]c(C)c1C(=O)CSc1nc2ccccc2c(=O)n1-c1ccc(C)cc1`, the CPE inhibition entry is “inactive”.
The result for `Cc1ccc(CNC(=O)c2cc(-c3ccccc3)nn2CC2CC(c3cccnc3)=NO2)cc1` (stereo unspecified) reads “inactive”; that for `Cc1ccc(-c2nc(N)sc2CC(=O)OCC(=O)NC2CCCC(C)C2C)cc1` (stereo unspecified), 0.74%; that for `Cc1ccc(NC(=O)c2cccs2)cc1S(=O)(=O)Nc1cccc(Cl)c1`, 7.68%.
The result for `Cc1ccc(C2(CCN)CCOC(C(C)C)C2)cc1` (stereo unspecified) reads 7.74% (active); that for `O=C(Oc1cccc(/C=N/Nc2nc(Nc3ccccc3)nc(N3CCOCC3)n2)c1)c1ccco1`, “inactive”; that for `Cc1cc(C)cc(NC(=O)C(NCC2CCCO2)c2ccccc2)c1` (stereo unspecified), “inactive”.
For `Cc1ccccc1-n1c(C)nnc1SCC(=O)NC1CCCc2ccccc21` (stereo unspecified) the value was 0.065%.
Consider `CN(C)c1cccc2c1C(=O)c1ccccc1C2=O`, for which the CPE inhibition result was “inactive”.
With `CN(C(=O)CSc1nc(N)c2c3c(sc2n1)CSC(C)(C)C3)c1ccccc1`, the CPE inhibition is 9.8%.
For `COc1ccc(NC(=O)CN2C(=O)C(c3ccccc3)=NC23CCCCCC3)cc1` the value was 5.39%; for `O=C(Nc1nnc(C2CC2)s1)c1cc([N+](=O)[O-])ccc1N1CCCCC1`, “inactive”.
The result for `Cc1ccc(-c2csc(NC(CO)c3nc4ccccc4n3CCOCCO)n2)cc1` (stereo unspecified) reads 0.615%; that for `O=C(NC1(C(F)(F)F)NC(=O)N(CCc2ccccc2)C1=O)C1CC1` (stereo unspecified), “inactive”; that for `C[C@@H](NC(=O)c1ncn(Cc2ccccc2)c1C(=O)N[C@H](C)c1ccccc1)c1ccccc1`, 13.8% (active).
On to `CC(C)c1ccc(NC(=S)NCCc2c[nH]c3ccccc23)cc1`, for which the CPE inhibition entry was “inactive”.
For `CCC1Nc2ncnc(N3CCN(c4ccccc4)CC3)c2N(Cc2ccc(Br)cc2)C1=O` (stereo unspecified) the value was 11.1% (active); for `c1nc(N2CCC3(CC2)OCCO3)c2[nH]cnc2n1`, “inactive”; for `COc1cccc(SCc2noc(C(=O)NCCN(C)C)c2C(=O)NCCN(C)C)c1`, 0.54%.
The result for `O=C(O)CC(CC(=O)O)c1ccsc1` reads “inactive”; that for `CC(O)c1nc2ccccc2n1Cc1ccc([N+](=O)[O-])cc1` (stereo unspecified), “inactive”.
The result for `CCCN1C(=O)/C(=N\OCC(=O)NC23CC4CC(CC(C4)C2)C3)c2ccccc21` reads 22.5% (active); that for `O=C(O)c1cccc2c1C(=O)c1ccc(-c3ccc(F)cc3F)cc1S2(=O)=O`, 1.88%; that for `CC(=O)N1CCN(CC(=O)Nc2ccccc2Sc2ccccc2)CC1`, 0.615%.
For `O=C(COc1ccc(Br)cc1Cl)NC1CCCCC1`, the CPE inhibition is 0.99%.
The result for `CCOC(=O)c1c(NC(=O)C2=C(C)NC(=S)NC2c2ccc(F)cc2F)sc(C)c1C` (stereo unspecified) reads 32.4% (active).
The result for `CCOC(=O)CN1C(=O)N[C@@H](c2ccccc2)[C@@H](C(=O)OC)[C@H]1C` reads 0.065%.
The result for `O=S(=O)(c1ccc(F)cc1)N1CCN(C(=S)NCc2ccco2)CC1` reads 0.8%; that for `Cc1ccc(S(=O)(=O)NNC(=S)NC(=O)c2ccc([N+](=O)[O-])cc2)cc1`, “inactive”; that for `CN(CC(=O)Nc1ccc(Cl)cc1)c1ccc(S(=O)(=O)N2CCCCC2)cc1[N+](=O)[O-]`, 13% (active).
`CCOC(=O)C(=CNc1ccc(NC2=NCC(C)S2)cc1)C(=O)OCC` (stereo unspecified): the CPE inhibition was 10.9% (active).
The result for `COc1ccc(C(=O)/C(C#N)=N/Nc2ccccc2[N+](=O)[O-])cc1` reads 1.92%; that for `COc1cc(CN(C2CCCCC2)S(=O)(=O)c2ccc(S(=O)(=O)N(C)C3CCCCC3)cc2)cc(OC)c1OC`, “inactive”; that for `Nn1cnc2c(c1=O)C1(CCCCC1)Cc1ccccc1-2`, 0.27%.
On to `COC(=O)c1cc(NC(=S)NCc2ccc(Cl)cc2)cc(C(=O)OC)c1`, for which the CPE inhibition was 13.6% (active).
The result for `O=C(CSCc1ccccc1)Nc1ccc(F)c(F)c1` reads “inactive”; that for `CCOc1ccccc1NC(=S)N(Cc1cc2ccc(C)cc2[nH]c1=O)CC1CCCN1CC` (stereo unspecified), “inactive”.
